Screens from PubChem.
Sampled rows, rich in hits. Any-hit rate of the full collection: about 5.3%.
Sfp PPTase inh: Sfp phosphopantetheinyl transferase inhibition; Biochemical Sfp PPTase activity, qHTS; Potency, µM, for the others: largest response in the series, negative = inhibition, usual class: inhibitors; Q9F4F7; hit rate 3.5% among 310,000;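 also: the enzyme is Sfp with the accession as filed and its product quenches rhodamine fluorescence; potency is read from the fitted curve at half-maximal effect; 0% = enzyme reaction without inhibitor and -100% = no enzyme wells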
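Fluorescence-quenching assay: 15 nM Sfp-PPTase preincubated 15 min at room temperature with compound, then 5 uM rhodamine-CoA and 12.5 uM BHQ-2-labelled YbbR peptide added. Fluorescence (ex 525/em 598 nm) read at start and after 30 min; difference gives rate.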
JMJD2E inh: JMJD2E (human) inhibition | hit rate 1.6% among 230,000 | B2RXH2 | AID 2147 | Potency, µM (doses to about 57.1 µM), for inactives: at the highest dose activity change, negative = inhibition, most hits filed as inhibitors | JMJD2E catalytic domain, FDH-coupled NADH fluorescence (FDH is formaldehyde dehydrogenase);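 also: potency is read from the fitted curve at half-maximal effect; 0% = wells with enzyme and -100% = buffer wells without enzyme; nearly all actives have a fitted effect of over 50% in size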
Target sequence (B2RXH2 1-337 limits assumed): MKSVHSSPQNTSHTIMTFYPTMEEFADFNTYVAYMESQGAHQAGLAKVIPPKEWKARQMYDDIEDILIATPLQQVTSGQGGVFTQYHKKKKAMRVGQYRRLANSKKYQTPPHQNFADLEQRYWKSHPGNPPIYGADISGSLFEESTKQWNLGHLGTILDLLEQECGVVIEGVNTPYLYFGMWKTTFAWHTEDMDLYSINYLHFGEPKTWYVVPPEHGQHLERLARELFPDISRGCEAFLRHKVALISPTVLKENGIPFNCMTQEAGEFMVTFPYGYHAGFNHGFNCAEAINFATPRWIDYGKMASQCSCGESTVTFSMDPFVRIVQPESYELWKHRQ
Tau fluor counter: counter-screen for tau fibril formation inhibitors; Potency, µM (titrated, usually from 57.7 µM), without a hit: at the top dose activity change, negative = decrease; tau K18 P301L Alexa594 fluorescence, heparin fibrillization; hit rate 0.93% among 280,000; also: potency is read from the fitted curve at half-maximal effect; nearly all actives have a fitted effect of over 55% in size
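Human tau K18 P301L (15 uM unlabeled, 0.24 uM Alexa 594-labeled) in 100 mM sodium acetate pH 7 with 20 uM heparin, 6 hr at 37 C. ThT 30 uM added, 1 hr ambient; Alexa 594 FP and total fluorescence read at 555/632 nm.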
FBPA coupling cs: inhibits coupling enzyme system, counter-screen for aldolase hits; coupling enzyme system counterscreen, AmpLite Red fluorescence; activity change, negative = inhibition, % at 58.2 µM, hits read low; hit rate 0.67% among 290,000; AID 2472; in the data active = activity change below about -30%
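Compounds tested against the coupling enzymes alone at 57.5 uM final; readout was AmpLite Red fluorescence (525/598 nm) after 20 min at RT.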
Tau fibril FP: inhibitors of human tau fibril formation; P10636; Potency, µM (highest dose often 57.7 µM), for inactives: top-dose activity, negative = inhibition, actives largely listed as inhibitors; hit rate 0.39% among 280,000; K18 P301L tau heparin fibrillization, Alexa594 FP, 6 h; AID 1468; also: potency is read from the fitted curve at half-maximal effect; nearly all actives have a fitted effect of over 55% in size
Target sequence (P10636 561-689 P618L limits assumed): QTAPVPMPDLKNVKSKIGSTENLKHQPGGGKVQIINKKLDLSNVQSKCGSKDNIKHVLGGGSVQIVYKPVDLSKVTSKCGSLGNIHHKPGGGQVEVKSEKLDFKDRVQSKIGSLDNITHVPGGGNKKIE
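K18 P301L tau (15 uM unlabeled/0.24 uM Alexa 594-labeled, final) + compound + heparin 20 uM final; 100 mM NaOAc pH 7; 6 hr 37 C; ThT 30 uM final added, 1 hr RT; FP ex 555/em 632 nm.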
Tau ThT inhib: tau fibrillization inhibition (ThT binding) | Potency, µM (doses to about 57.4 µM), inactives show at the top dose activity, negative = inhibition, actives largely listed as inhibitors | recombinant tau K18 P301L (four-repeat tau fragment), heparin-induced fibrillization, ThT fluorescence | P10636 | hit rate 2.1% among 270,000; also: potency is read from the fitted curve at half-maximal effect; nearly all actives have a fitted effect of over 55% in size
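In this qHTS, human K18 P301L tau is incubated with compound and heparin for 6 hr at 37 C, and Thioflavin T fluorescence then reports fibril load.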
* = called active by the depositor; ? = inconclusive; . = not tested or not shown; [ ] = another dose, or the depositor's remark. Unless noted, calls follow the shape of the dose curve; as a rule, active = well fitted curve in the direction sought with a large enough effect; inconclusive = small, poorly fitted or top-dose-only effect, or another doubt; inactive = no such curve, though single readings can be large; an effect the other way counts as inactive or inconclusive. Unless noted, % is scaled to controls: 0 for no effect and ±100 for the full control effect.

SMILES	Sfp PPTase inh	JMJD2E inh	Tau fluor counter	FBPA coupling cs	Tau fibril FP	Tau ThT inhib
NC(=S)Nc1ccc(F)c(F)c1F	16.9%	8.0%	-0.9%	-1.3	0.1%	.
Cc1ccc(/C=N/NC(=O)c2cccc(S(=O)(=O)Nc3ccccc3Cl)c2)o1	18.0%	-7.3%	-16.4%	-1.7	5.1%	-12.4%
Nc1nnc(CC(c2ccccc2)c2ccccc2)s1	4.1%	4.5%	-11.6%	3.9	-0.7%	-9.7%
Cc1ccc(NC(=O)CN2C(=O)N/C(=C\c3cccn3-c3cccc(C(=O)O)c3)C2=O)cc1	39.8µM*	-16.6%	0.4%	0.3	3.9%	-12.9%
CCCCN1C(=O)c2[nH]nc(-c3ccccc3O)c2C1c1ccc(OCc2ccccc2)cc1 (centres undefined)	.	.	?	.	?	-7.0%
Cc1nn(CC(=O)N/N=C/c2cccs2)c(C)c1[N+](=O)[O-]	18.3%	-1.3%	-1.3%	-0.5	2.1%	-0.4%
Cc1cc(Cl)ccc1NC(=O)CN1C(=O)COc2ccc(S(=O)(=O)N3CCC(C)CC3)cc21	.	.	5.0%	.	-6.8%	14.7%
COC(=O)[C@@H]1CC[C@H](C)[C@@H](c2ccc(C)cc2)N1C(=O)c1ccc(/C=N\O[C@@H](C)c2cc(-c3c(C)cc(C)cc3C)no2)cc1	-14.5%	.	-6.8%[11.6 µM]	-2.4	-5.9%[11.6 µM]	-11.9%[11.5 µM]
Cc1cccnc1NCc1ccc(O)c2ncccc12	15.9%	17.8µM*	-29.8%	3.4	-12.0%	?
C/C=C/C1=CC2=CC(=O)C(C)(OC(=O)c3c(C)cc(O)cc3O)C(=O)C2=CO1 (centres undefined)	-8.9%	4.2%	-21.7%	-0.4	-14.6%	?
CC[n+]1c(/C=C2\C=C(C)CC(C)(C)C2)sc2ccccc21	11.2µM*	?	-27.8%	-14.8	?	?
O=C(N/N=C/c1cc([N+](=O)[O-])ccc1O)C1CCCCC1	22.0%	7.08µM*	-8.4%	3.2	3.0%	?
COc1ccc(NC(=O)C(C)n2nnc3sc(-c4ccccc4)cc3c2=O)cc1Cl (centres undefined)	.	.	?	.	?	14.1µM*
COC(=O)C1=C(C(=O)OC)[C@@H]2N(C)c3ccccc3[C@@]23C[C@@H](C(=O)OC)N(S(=O)(=O)c2ccc([N+](=O)[O-])cc2)C3=N1	-11.9%	-5.6%[11.4 µM]	-21.7%[11.6 µM]	-6.1	10.1%[11.6 µM]	-11.3%[11.5 µM]
CC(=O)c1ccc(NS(=O)(=O)c2ccc3[nH]c4c(c3c2)CCCC4)cc1	.	.	8.91µM*[quencher]	.	-7.0%	10.7%
COc1cc(CN(C(=O)c2ccc(OC(C)C)cc2)c2ccccn2)cc(OC)c1OC	.	.	-26.4%	.	6.0%	?
Oc1ccccc1N=Nc1ccccc1O	19.1%	31.6µM*	-11.2%	-2.3	12.4%	?
C/C(CCN1CCCc2nc(C)c(C)cc21)=N\O[C@@H](C)c1cn([C@H](CO)Cc2ccccc2)nn1	19.7%	.	0.6%[11.6 µM]	1.3	6.9%[11.6 µM]	-3.7%[11.5 µM]
Cc1ccc(C2=C(O)c3ccccc3C(=O)C2=O)cc1	-1.6%	.	.	-14.5	.	.
C#CCOCCOCCOCCNc1nc(N2CCN(C(=O)[C@H]([C@@H](C)CC)n3cc([C@@H](N)CO)nn3)CC2)nc(N2CCN(C(=O)[C@H](CCCCN)n3cc([C@@H](N)C(C)CC)nn3)CC2)n1 (some centres undefined)	-14.0%	-1.4%	4.7%	2.6	9.7%	-4.6%
COc1ccc(N2CCN(C(=O)CSc3nc(-c4ccc(C(C)C)cc4)no3)CC2)cc1	.	.	-16.1%	.	3.7%	?
CCOC(=O)c1cnc(-c2ccc(C(F)(F)F)cn2)[nH]c1=O	44.7µM*	?	-5.3%	-0.5	-1.1%	-16.8%
O=c1c(N2CCN(c3ccc(F)cc3)CC2)csc2ccc(F)cc12	.	.	?	.	?	5.01µM*
Cc1ccc(C(=O)Oc2oc(-c3ccccc3)nc2C=Nc2ccc(N(C)C)cc2)cc1	?	-13.1%	4.4%	-4.6	-2.1%	?
Cc1ccc(C(=O)NNC(=O)CCC(=O)Nc2cccc(Cl)c2C)cc1	79.4µM*	2.2%	2.0%	3.7	2.9%	3.7%
SMILES	Sfp PPTase inh	JMJD2E inh	Tau fluor counter	FBPA coupling cs	Tau fibril FP	Tau ThT inhib
Cc1ccc(C(=O)Nc2nc(-c3cccnc3)cs2)o1	-14.3%	-0.7%	-14.9%	0.0	-7.9%	?
Cc1cc2c(cc1C)CSC(c1c(O)ccc3ccccc13)SC2	23.4%	-12.1%	7.94µM*[quencher]	0.2	22.4µM*	?
COc1ccc(N2CCN(Cc3cc(OC)c(O)c([N+](=O)[O-])c3)CC2)cc1	?	22.4µM*	-13.3%	-0.2	-3.3%	?
COc1ccccc1C(=O)Nc1nnc(S(=O)(=O)N(C)c2ccc(Cl)cc2)s1	.	.	-17.0%	.	3.7%	?
Nc1ccc(C(=O)N/N=C\C=C\c2ccc([N+](=O)[O-])cc2)cc1	20.4%	3.5%	-15.6%	2.4	-6.9%	2.82µM*
O=C(NN1C(=O)/C(=C/c2ccc(O)c(O)c2)SC1=S)c1ccccc1	-26.4%	.	.	-3.8	.	.
COc1coc(C(O)CN)cc1=O (centres undefined)	4.0%	-13.6%	0.5%	-0.5	-5.8%	-8.1%
Cc1nn(-c2ccccc2)c2c1C1(C(=O)N(C)c3ccccc31)C(C#N)=C(N)O2 (centres undefined)	-4.3%	-11.5%	?	-43.8*	?	22.4µM*
Cc1cc2c(cc1C)NC(CC(=O)Nc1cccc(Cl)c1)C(=O)N2 (centres undefined)	.	.	25.1µM*[quencher]	.	9.9%	?
C1=CC2CC1CC2CN1CCN(Cc2ccccc2)CC1 (centres undefined)	79.4µM*	?	-2.3%	-6.1	-2.4%	3.1%
Cc1nn(C(C)C(=O)Nc2cccc(F)c2)c(=O)c2c1sc1ccccc12 (centres undefined)	.	.	-22.4%	.	0.7%	?
N#Cc1c(N)nc2c(c1-c1ccc(Br)s1)CCCC2	4.8%	0.0%	-5.6%	-0.6	-8.0%	-4.9%
O=C(CC(Nc1cccc(Cl)c1Cl)C(=O)O)c1ccccc1 (centres undefined)	8.91µM*	?	5.9%	10.6	-13.0%	?
C=CCc1ccccc1OCCSc1nc(-c2cccs2)nc2cc(=O)[nH]n12	.	.	-12.5%	.	-16.5%	-12.0%
CC1=C(C)CS(=O)N(c2ccc(S(N)(=O)=O)cc2)C1 (centres undefined)	25.1µM*	5.3%	-0.7%	-1.4	?	?
